Reference: PubChem BioAssay (EPA / NIEHS)
Several values for one entry are separate records, joined by “and”; a condition that tells them apart may be missing. Equal values may be shown once. Where a structure was tested more than once in an assay, its records may differ in their call. Activity calls are given as the source filed them. Rule for the calls: active = hit-call score of the fitted dose curve at least 0.9, where 1 is the maximum; inactive = score below 0.9.

Assay: APR_HepG2_p53Act_72hr: Apredica 72-hour HepG2 Assay for p53 Activation (AID 2282923);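 note: average cellular p53 protein immunofluorescence intensity in HepG2 cells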
Settings: high-content imaging, actives raise or lower the signal
Experimental: APR_HepG2_72hr is a cell-based, multiplexed-readout assay that uses HepG2, a human liver cell line, with measurements taken at 72 hours after chemical dosing in a 384-well plate.APR_HepG2_p53Act_72hr is one of 10 assay component(s) measured or calculated from the APR_HepG2_72hr assay. It is designed to make measurements of dna content, a form of viability reporter, as detected with fluorescence intensity signals by HCS Fluorescent Imaging technology.Data from the assay component APR_HepG2_p53Act_72hr was analyzed into 1 assay endpoint. This assay endpoint, APR_HepG2_p53Act_72hr, was analyzed with bidirectional fitting relative to DMSO as the negative control and baseline of activity. Using a type of viability reporter, measures of protein for gain or loss-of-signal activity can be used to understand the signaling at the pathway-level as they relate to the gene TP53. Furthermore, this assay endpoint can be referred to as a primary readout, because this assay has produced multiple assay endpoints where this one serves a signaling function. To generalize the intended target to other relatable targets, this assay endpoint is annotated to the dna binding intended target family, where the subfamily is tumor suppressor.
Cells were treated with dimethyl sulfoxide (DMSO) as a solvent control at a final concentration of 0.5% v/v or with compounds in DMSO with a resulting final DMSO concentration of 0.5% v/v. Compound treatment was done at concentrations of 0.39, 0.78, 1.56, 3.12, 6.24, 12.5, 25, 50, 100, and 200 uM in duplicate on each plate. Cells were treated with compounds for 1, 24, or 72 hr. Carbonyl […] m-chloro-phenylhydrazone (CCCP) and taxol were used as positive controls for mitochondrial function and cytoskeletal stability, respectively; DMSO served as the negative control for this experiment. Cells were fixed by the direct addition of 50 uL formaldehyde in Hank's Balanced Salt Solution (HBSS) to a final concentration of 3.7%. After incubation in the fixation medium for 30 min at room temperature (293-298 K), cells were rinsed twice with HBSS and treated with cell permeabilization buffer (16 uL of 0.5% Triton X-100) for 10 min at room temperature (293-298 K) before labeling. For mitochondrial membrane potential and mitochondrial measurements, pre-fixed cells were incubated with 50 uL of MitoTracker Red CMXRos (Invitrogen) at a concentration of 250 nM for 30 min before fixation. In the remaining cases, post-fixed cells were labeled by incubation with a multiplexed mixture of primary antibodies in HBSS for 60 min at room temperature (293-298 K) to detect immunoreactivity of c-Jun (1:500), phospho-histone H3 (1:100), phospho-histone H2A.x (1:200), p53 (1:400), alpha-tubulin (1:200) and Hoechst 33342 (2 ug/mL). Cells were labeled for multiplexed imaging on two separate plates: a) Hoechst 33342, MitoTracker Red, phospho-histone H3, and alpha-tubulin, and b) Hoechst 33342, phospho-histone H2A.x, and c-Jun. A final rinse with HBSS (50 uL) was performed before analysis. The primary and secondary antibodies for the proteins were phospho-histone H3 (rabbit anti-phospho-histone H3 and FITC-donkey anti-rabbit IgG), phospho-histone H2A.x (mouse anti-phospho-histone H2A.x and FITC-donkey anti-mouse IgG), c-Jun (rabbit anti-phospho-c-Jun and Cy3-donkey anti-rabbit IgG), p53 (sheep anti-p53 and Cy5-donkey anti-sheep IgG), alpha-tubulin (mouse anti-alpha-tubulin and Cy5-donkey anti-mouse IgG). These antibodies are available as the CellCiphr HepG2 assay kit (Millipore).Digital images of each well were captured using a Cellomics ArrayScan VTI (Thermo Scientific Cellomics) (0.8 NA objective, 0.63x optical coupler, and XF-93 filter set) at 20x magnification. The images were acquired using the autofocus feature of the ArrayScan instrument, which entails the following steps. First, the camera focuses on channel 1 (Hoechst 33342), where nuclei are identified. Second, a Z offset of 1 um is used for capturing mitochondria (MitoTracker Red). […]

SMILES | outcome | AC50
COP(=S)(OC)Oc1nc(Cl)c(Cl)cc1Cl | inactive | 
N#CC(CCc1ccc(Cl)cc1)(Cn1cncn1)c1ccccc1 (stereo not given) | inactive | 
C=CCC1=C(C)C(OC(=O)C2C(C=C(C)C)C2(C)C)CC1=O (stereo not given) | inactive | 117 µM (active)
Cc1cc(Cl)ccc1OCC(=O)O | inactive | 
CO/C=C(/C(=O)OC)c1ccccc1Oc1cc(Oc2ccccc2C#N)ncn1 | inactive | 50.7 µM (active) and 53 µM (active) and 50.6 µM (active)
CCCC1COC(Cn2cncn2)(c2ccc(Cl)cc2Cl)O1 (stereo not given) | inactive | 
CC1=C(C(=O)Nc2ccccc2)SCCO1 | inactive | 
COP(N)(=O)SC (stereo not given) | inactive | 
CON(C)C(=O)Nc1ccc(Cl)c(Cl)c1 | inactive | 
COc1nc(C)nc(NC(=O)NS(=O)(=O)c2ccccc2CCC(F)(F)F)n1 | inactive | 
CN(C)C(=S)SSC(=S)N(C)C | inactive | 
CC(C)C1(C)N=C(c2nc3ccccc3cc2C(=O)O)NC1=O (stereo not given) | inactive | 
O=C(O)COc1nc(Cl)c(Cl)cc1Cl | inactive | 
N#Cc1nn(-c2c(Cl)cc(C(F)(F)F)cc2Cl)c(N)c1S(=O)C(F)(F)F (stereo not given) | inactive | 
COc1ccc(C(c2ccc(OC)cc2)C(Cl)(Cl)Cl)cc1 |  | 76.4 µM (active)
Cc1c(F)c(F)c(COC(=O)C2C(/C=C(\Cl)C(F)(F)F)C2(C)C)c(F)c1F (stereo not given) | inactive | 
CCCCOC(=O)c1ccccc1C(=O)OCCCC | inactive | 
CCOC(=O)C(Cl)Cc1cc(-n2nc(C)n(C(F)F)c2=O)c(F)cc1Cl (stereo not given) | inactive | 
CCNc1nc(Cl)nc(NC(C)C)n1 | inactive | 

SMILES | outcome | AC50
CCCCC(CC)COC(=O)c1ccccc1C(=O)OCC(CC)CCCC (stereo not given) | inactive | 
CCCCNC(=O)OCC#CI | inactive | 
COc1nc(NC(C)C)nc(NC(C)C)n1 | inactive | 
CCON=C(CC)C1=C(O)CC(c2c(C)cc(C)cc2C)CC1=O (stereo not given) | inactive | 
CC(C)Oc1cc(-n2nc(C(C)(C)C)oc2=O)c(Cl)cc1Cl | inactive | 
O=C(O)c1nc(Cl)ccc1Cl | inactive | 
C#CCOS(=O)OC1CCCCC1Oc1ccc(C(C)(C)C)cc1 (stereo not given) | inactive | 
COc1cnc(OC)n2nc(NS(=O)(=O)c3c(OCC(F)F)cccc3C(F)(F)F)nc12 | inactive | 
C=CCC1=C(C)[C@@H](OC(=O)[C@@H]2[C@@H](C=C(C)C)C2(C)C)CC1=O |  | 107 µM (active)
CC1COC(Cn2cncn2)(c2ccc(Oc3ccc(Cl)cc3)cc2Cl)O1 (stereo not given) | inactive | 
CCOP(=S)(OCC)SCn1c(=O)oc2cc(Cl)ccc21 | inactive | 
CNC(=O)ON=CC(C)(C)SC | inactive | 
COc1nc(C)nc(NC(=O)NS(=O)(=O)c2ccccc2Cl)n1 | inactive | 
COC(=O)N(OC)c1ccccc1COc1ccn(-c2ccc(Cl)cc2)n1 | inactive | 
O=C(Nc1ccccc1)Nc1ccnc(Cl)c1 | inactive | 
CCOC(=O)CC(SP(=S)(OC)OC)C(=O)OCC (stereo not given) | inactive | 
C=CC1(C)OC(=O)N(c2cc(Cl)cc(Cl)c2)C1=O (stereo not given) | inactive | 
CCOc1cc(Oc2ccc(C(F)(F)F)cc2Cl)ccc1[N+](=O)[O-] | inactive | 
CCNc1nc(Cl)nc(NCC)n1 | inactive | 
